Bioassay records (PubChem BioAssay)
SUMO Mot1 rescue: inhibitors of SUMOylation pathway: yeast Mot1-301 growth rescue | growth rescue, % at 18.8 µM | actives 1% (n = 320,000) | S. cerevisiae Mot1-301 growth rescue, ATP luminescence, 38.5C; percent above DMSO median, 100 means doubled;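 active = every valid replicate shows activation above 250% relative to neutral control wells; inactive = the rest, any valid replicate at or below 250%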;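 note: OY570 slx delta 5 strain wells were the positive control but not used for scaling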
CASP6 VEID inh: caspase-6 (human) enzyme inhibition | purified caspase-6, Z-VEID-R110 cleavage fluorescence | inhibition, % at 12.5 µM | actives 0.53% (n = 350,000);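 active = mean inhibition across replicates at least about 35%, with every replicate also reaching that limit, limit read from the data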;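 note: 0% = median of neutral control wells and 100% = no fluorescence left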
Target sequence (P55212 24-179 limits assumed): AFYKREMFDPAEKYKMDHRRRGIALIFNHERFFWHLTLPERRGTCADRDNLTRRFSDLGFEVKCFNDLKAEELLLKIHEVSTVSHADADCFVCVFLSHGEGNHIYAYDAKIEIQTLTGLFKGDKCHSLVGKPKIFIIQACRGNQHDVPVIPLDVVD
Target sequence (P55212 194-293 limits assumed): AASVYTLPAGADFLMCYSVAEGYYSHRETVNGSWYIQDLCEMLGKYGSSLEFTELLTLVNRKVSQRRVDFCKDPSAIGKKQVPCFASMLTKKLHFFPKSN
N-glyco inh: N-linked glycosylation inhibition; D54 ERlucT glycosylation luciferase reporter, 24 h; percent of 100 nM tunicamycin response; reporter increase, % at 12.5 µM; actives 0.23% (n = 360,000); AID 588692;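 active = mean luciferase reporter signal, scaled so untreated is 0 and the glycosylation-blocking control 100, at or above a set limit in every replicate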;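 note: luciferase carries N-glycosylation sites so blocking glycosylation raises the light; 0% = median of neutral control wells and 100% = median of 100 nM tunicamycin wells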
CDK5 inh: CDK5/p35 (human) kinase inhibition; AID 488839; actives 0.01% (n = 330,000); Q00535+Q15078; inhibition, % at 10 µM; Recombinant CDK5/p35, ADP-Glo luminescence, 60 min;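 active = highest replicate inhibition of at least 50% and at least 75% of replicates reaching 50%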;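 note: plate controls were DMSO neutral control for no effect and GW8510 at 10 µM for full effect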
NSD2 HMT inh: inhibitors of human histone methyltransferase NSD2. AID 743445. inhibition, % at 12.5 µM. NSD2 peptide methylation, AlphaScreen, 120 min. actives 0.54% (n = 310,000); in the data active = inhibition above about 50%
ALR inh: human ALR oxidase inhibition via reduced H2O2. purified ALR, DTT oxidation, H2O2 HRP-luminol luminescence. actives 3.8% (n = 290,000). AID 485317. inhibition, % (no concentration beside the values);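 active = mean replicate inhibition above about 79%, with every replicate also reaching it, limit read from the data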
Target sequence (P55789 whole entry, looked up): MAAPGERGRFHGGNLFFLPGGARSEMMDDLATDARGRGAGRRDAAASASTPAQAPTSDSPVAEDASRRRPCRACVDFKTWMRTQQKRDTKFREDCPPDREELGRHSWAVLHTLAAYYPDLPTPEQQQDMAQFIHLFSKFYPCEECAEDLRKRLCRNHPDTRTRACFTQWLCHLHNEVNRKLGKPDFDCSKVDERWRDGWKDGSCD
The depositor's hits bear a star; i = inactive; u = inconclusive; x = no result shown; ! = a repeat was not active. This is a sample that favours compounds with a hit; in the whole collection about 3.9% have one here.

SMILES	SUMO Mot1 rescue	CASP6 VEID inh	N-glyco inh	CDK5 inh	NSD2 HMT inh	ALR inh
CC(=O)NC(C)C(c1cccs1)N1CCN(c2ccccc2)CC1 (stereo unspecified)	110	x	1	0	0	99*
COc1ccc(-c2nc(CS(=O)CC(=O)NC3CCCCC3)c(C)o2)cc1OC (stereo unspecified)	4	-3	1	-2	x	99*
CCOc1ccc(/C(O)=C/C(=O)C(=O)Nc2ccc(S(=O)(=O)NC(C)=O)cc2)cc1	-18	1	1	1	0	98*
COc1ccc(Cc2nnc(SCC(=O)Nc3ccc(C)cc3)n(N)c2=O)cc1	-10	3	0	1	0	-5
C[C@@H]1CN([C@@H](C)CO)C(=O)Cc2cc(NS(C)(=O)=O)ccc2O[C@H]1CN(C)C(=O)Nc1ccc(F)cc1	x	0	x	x	x	x
c1ccc(Nc2nc(CSc3ncn[nH]3)cs2)cc1	i	2	-1	0	2	94*
O=C(c1ccncc1)c1ccc(N2CCN(C3CC(=O)N(Cc4cccs4)C3=O)CC2)cc1 (stereo unspecified)	-41	0	-4	0	2	x
Cc1cc(SCC(=O)N/N=C/c2ccc(C(=O)O)cc2)nc2ccccc12	-20	x	3	-1	-2	99*
COc1ccc(CN2CC3(CN(C(C)=O)C3)c3c([nH]c4cc(OC)ccc34)[C@@H]2CO)cc1	x	0	x	x	x	x
N#Cc1c(-c2ccccc2)cc(-c2ccc(O)cc2)nc1N	5	-1	11	1	-8	99*
COc1cc(OC)cc(C(=O)Nc2ccc(S(=O)(=O)Nc3cc(C)nc(C)n3)cc2)c1	x	x	x	x	-2	85*
CCc1cc2c(=O)n(Cc3ccco3)c(SCc3c(C)noc3C)nc2s1	79	x	u	1	x	99*
O=C(N[C@@H]1C[C@@H]2O[C@H](CO)CC[C@@H]2O[C@@H]1CCc1ccc(C#Cc2ccccc2)cc1)c1ccccn1	x	2	x	x	x	x
COc1ccccc1S(=O)(=O)N1CC[C@@H]2[C@@H](CO)Nc3ccc(-c4ccc(C#N)cc4)cc3[C@@H]21	x	2	x	x	x	x
c1ccc2c(CCNc3ncnc4nc[nH]c34)c[nH]c2c1	i	1	9	2	x	98*
Cc1ccc(-c2nnc(Nc3ccc(O)cc3)c3ccccc23)cc1S(=O)(=O)NCCO	-5	3	-1	3	5	97*
C[C@H]1CCCCO[C@H](CN(C)CC2CC2)[C@@H](C)CN([C@@H](C)CO)C(=O)c2cc(NC(=O)C3CCCCC3)ccc2O1	x	-2	x	x	x	x
Nc1cccc(Nc2ccccc2)c1	-15	0	2	0	5	99*
CC(N)C12CC3CC(CC(C3)C1)C2 (stereo unspecified)	329*!	0	-1	0	-1	-2
CC(C)(C)c1ccc(OCC(=O)NNC(=S)NC(=O)c2ccccc2[N+](=O)[O-])c(Br)c1	37	1	-4	2	9	92*
O=C(O)c1ccc2c(c1)C(=O)/C(=C\c1ccco1)C2=O	1	41*	-2	3	49	33
CCOc1ccccc1C1C(C#N)=C(N)Oc2cc(N)ccc21 (stereo unspecified)	-22	x	0	2	1	98*
COc1ccc(SC[C@H](Cc2ccccc2)N2CC[C@@H](C(C)(C)C)CCC2=O)cc1	15	-2	-6	-3	x	99*
CCc1ccc(/C=C2\SC(=S)N(CCCC(=O)Nc3ccccc3C(=O)O)C2=O)cc1	-1	32	-2	x	35	97*
CCOc1cc(N2CCOCC2)c(OCC)cc1NC(=O)CSc1n[nH]c(N)n1	-8	-3	1	0	1	14
SMILES	SUMO Mot1 rescue	CASP6 VEID inh	N-glyco inh	CDK5 inh	NSD2 HMT inh	ALR inh
C[C@H](O)C#Cc1cnc2c(c1)C(=O)N([C@@H](C)CO)C[C@@H](C)[C@@H](CN(C)Cc1ccc(-c3ccccc3)cc1)O2	x	0	x	x	x	x
CCCNC(=O)N[C@H]1CC[C@@H](CCn2cc(C3CC3)nn2)O[C@H]1CO	x	-4	x	x	x	x
CNC(=O)C[C@H]1CC[C@H]2[C@@H](COc3ccc(NC(=O)c4ccc(F)cc4)cc3C(=O)N2C)O1	x	0	x	x	x	x
O=C(CSCC(=O)N1CCOCC1)Nc1nc(-c2ccc3c(c2)OCO3)cs1	12	3	-2	-2	x	97*
COc1cc(-c2cc(=O)c3ccccc3o2)ccc1O	15	-4	1	3	x	99*
CCCc1cn(CC[C@H]2CC[C@@H](NC(=O)Nc3ccc4c(c3)OCO4)[C@H](CO)O2)nn1	x	0	x	x	x	x
COc1cccc(Nc2ccccc2C(=O)O)c1	1	-2	2	1	12	99*
COc1ccc(CCNC(=O)CSc2c[nH]c3ccccc23)cc1OC	-1	2	-2	-1	x	97*
CC(C)c1ccc(/C=C2\C(=N)N3N=C(CC(=O)N4CCCCC4)SC3=NC2=O)cc1	1	2	1	1	4	96*
O=C(C[C@H]1CC[C@@H]2[C@H](COC[C@H](O)CN2C(=O)c2cnccn2)O1)NCc1ccccc1	x	0	x	x	x	x
COc1cccc(NC(=O)N2C[C@@H](O)COC[C@H]3O[C@@H](CC(=O)NC4Cc5ccccc5C4)CC[C@@H]32)c1	x	1	x	x	x	x
CC(C)Cn1nc(NS(=O)(=O)c2cccc3nonc23)c2cc3ccccc3nc21	0	-1	-1	1	17	97*
O=C(Nc1cccc(C(F)(F)F)c1)c1cccnc1N1CCOCC1	51	-3	-1	1	-4	3
COCC(=O)Nc1ccc2c(c1)C(=O)N(C)[C@H]1CC[C@@H](CC(=O)NCCc3ccccc3)O[C@@H]1CO2	x	1	x	x	x	x
CCn1c(CSc2nc3ccccc3s2)nnc1SCC(=O)c1ccc(O)c(O)c1	-3	x	-8	-1	23	98*
O=C(O)c1c2c(nc3ccc(S(=O)(=O)N4CCC(C(=O)NCc5ccccc5)CC4)cc13)CCCC2	x	19	0	x	2	x
CN1[C@@H]2Cn3c(ccc(-c4cccc(F)c4)c3=O)[C@H]1[C@@H](C(=O)NCc1ccccc1)[C@@H]2CO	x	1	x	x	x	x
CSc1cccc(N=C2C(=O)Nc3ccccc32)c1	-5	1	0	-1	x	10
COCC(=O)N1C[C@H](C)[C@H](OC)CN(C)C(=O)c2ccc(NC(=O)c3ccc(F)cc3)cc2OC[C@@H]1C	x	0	x	x	x	x
O=C(NCCCN1CCOCC1)c1ccc2c(c1)N(Cc1ccc(F)cc1)CCS2	-11	-6	-3	x	7	99*
Cc1ccsc1C(=O)NNC(=O)CCN1CCN(c2ccccc2)CC1	10	-1	1	2	1	94*
COc1ccc(C(=O)N/C(=C\c2cc(OC)c(OC)cc2[N+](=O)[O-])C(=O)NCC(=O)O)cc1	11	-2	11	-1	-10	-16
Cn1ccnc1SCc1cn2ccccc2n1	353	x	-7	0	-3	94*
CCC(=O)Nc1ccc2c(c1)C(=O)N(C)[C@@H]1CC[C@@H](CC(=O)NCCCN(C)C)O[C@@H]1CO2	x	-2	x	x	x	x
